Screens from PubChem.
S1P4 agonist = human S1P4 receptor agonism; 220,000 compounds, 0.35% hits; activation, % at 4.98 µM; O95977; S1P4-expressing cell line, agonist reporter assay; in the data active = activation above about 11%;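 note: 0% = DMSO vehicle and 100% = reference agonist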
Target sequence (O95977 whole entry, looked up): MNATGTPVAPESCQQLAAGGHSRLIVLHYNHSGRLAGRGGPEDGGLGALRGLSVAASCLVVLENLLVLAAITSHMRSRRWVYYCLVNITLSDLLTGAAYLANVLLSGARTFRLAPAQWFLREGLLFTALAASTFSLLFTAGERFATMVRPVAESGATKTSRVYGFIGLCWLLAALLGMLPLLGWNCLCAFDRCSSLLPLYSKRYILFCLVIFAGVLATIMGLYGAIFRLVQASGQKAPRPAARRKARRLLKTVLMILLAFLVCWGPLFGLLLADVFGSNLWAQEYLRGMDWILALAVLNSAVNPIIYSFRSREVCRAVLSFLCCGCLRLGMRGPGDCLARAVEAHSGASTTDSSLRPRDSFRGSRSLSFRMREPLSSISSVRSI
S1P4 antagonist = antagonists of human S1P4 receptor; S1P4-expressing cells, antagonist mode, reporter read-out; inhibition, % at 4.98 µM; O95977; 220,000 compounds, 0.26% hits; AID 1510; in the data active = inhibition above about 29%;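 note: 0% = wells stimulated with agonist and 100% = vehicle wells without agonist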
EP2 modulator = modulates human prostaglandin E2 receptor EP2 signaling. P43116. EP2-expressing cells, cAMP HTRF FRET, PGE2 co-stimulation. induction, % at 25 µM. 260,000 compounds, 0.83% hits. AID 940;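 active = compounds whose cAMP rise, as percent of the full-agonist control response, exceeds 60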;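 note: rat C6 glioma line stably carrying human EP2 under a CMV promoter; the protocol text gives 20 µM as final concentration; 100% = response of wells given 1 µM PGE2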
EP2 antag = EP2 receptor (human) inhibition | 260,000 compounds, 0.52% hits | AID 1422 | inhibition, % at 25 µM | C6 glioma cells expressing human EP2, cAMP TR-FRET; cells stimulated with saturating PGE2;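 active = percent inhibition above 40 after rounding to a whole number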;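 note: rat C6 glioma host cells with rolipram phosphodiesterase inhibitor present; the protocol text gives 20 µM as final concentration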
S1P3 antagonist = S1P3 (human) receptor antagonism; CHO S1P3 NFAT-BLA reporter, FRET fluorescence, antagonist mode; inhibition, % at 4.98 µM; 170,000 compounds, 0.27% hits; AID 485;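 active = inhibition above the plate cutoff, the mean inhibition of test wells on that plate plus 3 SD, cut at about 28% in these data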;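 note: cells challenged with S1P at its EC80 of 0.8 µM; blue over green emission ratio from cleaved BLA substrate after 4 h stimulation; 0% = S1P-stimulated wells and 100% = unstimulated DMSO-only wells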
* = called active by the depositor; ! = repeats disagree. The list is not random: actives were taken first. Their share in the collection is about 1.9%.

For C[C@H]1[C@H](O)[C@@H](C)C=CC=CC=CC=CC=CC=CC=C[C@H](O[C@H]2O[C@@H](C)[C@H](O)[C@@H](N)[C@@H]2O)C[C@@H]2O[C@@](O)(C[C@@H](O)C[C@@H](O)[C@@H](O)CC[C@@H](O)C[C@@H](O)CC(=O)O[C@H]1C)C[C@H](O)[C@H]2C(=O)O the results were EP2 modulator -9.8 and EP2 antag 42.5*.
`COC(=O)c1cc2ccsc2n1Cc1nc(-c2cccc(Cl)c2)oc1C` gave S1P4 agonist -0.9, S1P4 antagonist -9.9, EP2 modulator 61.5* and EP2 antag 11.1.
For Cc1cc(C)c2[nH]c(C(=O)NCc3nc(-c4ccccc4)no3)c(C)c2c1 the results were EP2 modulator -53.9 and EP2 antag 11.8.
For CCOC(=O)Cn1c(C(F)(F)F)nc2nc(Cl)c(Cl)nc21 the results were EP2 modulator -33.1 and EP2 antag 40.0*.
Screening CC(C)c1nnc(NC(=O)C2CCCCC2)s1 returned S1P4 agonist 4.3, S1P4 antagonist -27.2, EP2 modulator 31.3, EP2 antag 12.8 and S1P3 antagonist 93.9*.
`COc1ccc(C2(NCc3ccc(N4CCOCC4)nc3)CC2)cc1` gave EP2 modulator -59.1 and EP2 antag 8.2.
O=C(Cn1ccnc1-c1ccccc1)Nc1nnc(Cc2cccc(F)c2)s1 was read as EP2 modulator -27.8 and EP2 antag 9.5.
CC(C)c1cccc(O)c(=O)c1 was read as S1P4 agonist -0.8, S1P4 antagonist -0.8, EP2 modulator 27.5, EP2 antag 18.8 and S1P3 antagonist -14.7.
`Cn1c(=O)c(NCCO)c2c3c(cccc31)C(=O)c1ccccc1-2` gave S1P4 agonist 1.6, S1P4 antagonist -11.3, EP2 modulator 8.5 and EP2 antag 25.2.
For CCCCc1nc2sc3c(SCCN(C)C)ncnc3c2c2c1CCC2 the results were S1P4 agonist 1.8, S1P4 antagonist -1.9, EP2 modulator 0.4, EP2 antag 17.7 and S1P3 antagonist -8.4.
O=C(COc1ccc(S(=O)(=O)NC2CCCCC2)cc1)N1CCCC1 was read as EP2 modulator -25.3 and EP2 antag 10.8.
CN(C)CCCCN1CCc2c(n(C)c3ccccc23)C1=O was read as EP2 modulator -25.7 and EP2 antag 50.0*.
Screening COc1ccc(-c2[nH]ncc2N=Nc2ccccc2)cc1 returned S1P4 agonist 2.1, S1P4 antagonist -0.6, EP2 modulator 61.6*, EP2 antag 4.9 and S1P3 antagonist -5.3.
For NC(=O)C1CC(=O)N(c2ccc(OCc3ccccc3)cc2)C1 (centres undefined) the results were EP2 modulator -10.9 and EP2 antag 9.2.
CCN(Cc1ccccc1)C(c1ccccn1)c1nnnn1C1CCCCC1 (centres undefined) was read as S1P4 agonist -0.2, S1P4 antagonist 20.0, EP2 modulator 63.8*! and EP2 antag 10.6.
Screening CC(=O)N(Cc1ccccc1)Cc1cc2cccc(C)c2n2nnnc12 returned EP2 modulator -63.1 and EP2 antag 9.0.
Screening O=C(Nc1ccc(N2CCOCC2)c(Cl)c1)c1ccc([N+](=O)[O-])o1 returned S1P4 agonist -1.3, S1P4 antagonist 17.0, EP2 modulator -87.1, EP2 antag 20.4 and S1P3 antagonist 6.0.
CCCC(c1nnnn1C(C)(C)C)N(Cc1ccco1)Cc1cc2cc(C)ccc2[nH]c1=O (centres undefined) was read as EP2 modulator 66.1* and EP2 antag 7.2.
`C=CCn1c(SCC(=O)c2cc(C)n(CCOC)c2C)nc2sc(C)c(C)c2c1=O` gave S1P4 agonist -0.6, S1P4 antagonist -6.0, EP2 modulator -38.8 and EP2 antag 42.2*.
`NS(=O)(=O)c1ccc(N=Nc2ccc(O)c(C(=O)O)c2)cc1` gave EP2 modulator 41.4 and EP2 antag 10.4.
Screening CCOC(=O)c1c(N)nn(C(=O)C(C)C)c1-c1ccccc1 returned S1P4 agonist 0.4, S1P4 antagonist -6.8, EP2 modulator 62.6*, EP2 antag 9.9 and S1P3 antagonist -14.3.
CCOc1ccc2nc(SCC(=O)N3CCCc4ccccc43)sc2c1 was read as S1P4 agonist 1.1, S1P4 antagonist -12.8, EP2 modulator 42.0 and EP2 antag 3.8.
COc1cccc(NC(=O)COc2cc3oc(=O)c4c(c3cc2Cl)CCC4)c1 was read as EP2 modulator -6.6 and EP2 antag 5.0.
For CN(C)C(=O)CSc1nc(COc2ccccc2)nc2ccccc12 the results were EP2 modulator 1.3 and EP2 antag 4.3.
For Cc1cccc2cc(CN(CCN(C)C)C(=S)NCCCN3CCOCC3)c(=O)[nH]c12 the results were EP2 modulator -4.2 and EP2 antag 8.4.
O=C(COc1ccccc1Cl)Nc1ccc2c(c1)OCCO2 was read as S1P4 agonist 0.4, S1P4 antagonist 6.1, EP2 modulator 63.9*, EP2 antag 18.4 and S1P3 antagonist -4.2.
CCOc1ccc(C(C(=O)NC2CCCC2)N(C(=O)c2ccco2)C2CCCC2)cc1 (centres undefined) was read as EP2 modulator -15.7 and EP2 antag 4.6.
`Cc1ccc(SCN2CCCCC2)cc1` (tested in a mixture with another compound) gave EP2 modulator 25.8 and EP2 antag 51.8*.
CC(O)CN(Cc1ccc2c(c1)OCO2)Cc1cccn1-c1ccccc1F (centres undefined) was read as EP2 modulator 38.8 and EP2 antag 8.2.
`O=C(Nc1ccccc1O)c1ccc(Br)o1` gave EP2 modulator -57.2 and EP2 antag 6.8.
`N#CC(C#N)=C1C=CC=CN1/C(=C\c1ccccc1)C(=O)c1cccs1` gave S1P4 agonist 0.7, S1P4 antagonist 3.2, EP2 modulator 1.8, EP2 antag 49.5* and S1P3 antagonist 4.6.
`O=C(O)[C@@H]1[C@H](C(=O)Nc2cccc3cccnc23)[C@@H]2CC[C@H]1O2` gave EP2 modulator -53.6 and EP2 antag 58.3*.
Screening O=C(O)c1ccncc1.O=C(O)c1ccncc1.[NH2-].[NH2-].[Pt] returned EP2 modulator -14.3 and EP2 antag 51.3*.
`CC(C)=CC1C(C(=O)Nc2ccc(Br)cn2)C1(C)C` (centres undefined) gave S1P4 agonist -1.5, S1P4 antagonist 10.1, EP2 modulator 14.1 and S1P3 antagonist 70.9*.
O=C(Nc1cc(Cl)ccc1N1CCOCC1)c1cc2ccccc2o1 was read as EP2 modulator 81.5* and EP2 antag 9.7.
Screening CCOC(=O)c1cc(OC(=O)c2ccccc2)n(-c2ccccc2)n1 returned S1P4 agonist 2.6, S1P4 antagonist -18.0, EP2 modulator 61.7* and EP2 antag 9.1.
For CCCCOC(=O)C1=C(N)N2C(=O)C(C)SC2=C(C(=O)OCC)C1c1ccc(O)c(OC)c1 (centres undefined) the results were S1P4 agonist 0.5, S1P4 antagonist -10.3, EP2 modulator 2.2, EP2 antag 9.7 and S1P3 antagonist 4.8.
